Where “and” joins values, the source holds several entries; their conditions need not be identical. Equal values may be shown once. Results filed as inconclusive are left out. Unmarked numbers belong to inactive results. Calls of active or inactive are those of the source. The call rests on the fitted dose curve; in most records, active means well fitted curve in the direction sought with a large enough effect; inconclusive means small, poorly fitted or top-dose-only effect, or another doubt; inactive means no such curve, though single readings can be large or run the other way.

The source of these data is PubChem BioAssay (NCATS).
On the % scale 0 is the no-effect control and ±100 the full control effect; potency means the concentration at half of the fitted maximal effect.

The nature of this assay: qHTS Assay for Identifying Gametocytocidal Compounds (AID 743244).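 On max response: actives lower the fluorescent signal which means gametocytes are killed.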 Particulars: P. falciparum 3D7 stage III-V gametocytes, alamarBlue, 72 h; max response: hits give low values. The method in brief: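 A resazurin-based viability read-out was applied to mature P. falciparum gametocytes: 72 h compound treatment, then 24 h dye incubation, with falling fluorescence signalling gametocytocidal effect.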
For the molecule `C[C@@H]1C[C@H]2[C@@H]3CCC4=CC(=O)C=C[C@]4(C)C3(F)[C@@H](O)C[C@]2(C)[C@@]1(O)C(=O)CO` (stereo partly drawn), the max response was 2.96%.

As to `COc1ccccc1[C@H](c1cccc2ccccc12)[C@@](C)(C#N)C(=O)N1CCC(c2cccc(C(F)(F)F)c2)CC1`, the max response was -0.358%.

`N#Cc1ccc(C(c2ccc(C#N)cc2)n2cncn2)cc1`: the max response was 16.5% and 0.241%.

For `Cn1c(=O)c(F)c(Nc2ccc(I)cc2F)c2c(=O)n(C[C@@H](O)CO)cnc21`, the max response was -1.37%.

Regarding `OCCn1cc(-c2cnc3nnn(Cc4ccc5ncccc5c4)c3n2)cn1`, the Potency was 29.6 µM (active).

As for `CS(=O)(=O)Oc1ccc2c(NC(N)=O)c(C(=O)c3ccc(Cl)cc3Cl)oc2c1`, the max response was 25%.

For `CCC(=O)N[C@H]1CC[C@H](C(=O)N(C)c2ccc(-c3nc4ccccc4o3)cc2)C1`, the max response is 65.6%.

For the molecule `CC1(C)CNc2cc(NC(=O)c3cccnc3NCc3ccncc3)ccc21`, the max response is -7.52%.

Take `CCN(CCCO)CCCOc1ccc2c(Nc3cc(CC(=O)Nc4cccc(F)c4)[nH]n3)ncnc2c1`: the Potency was 0.743 µM (active).

With `CNCc1ccc(-c2[nH]c3cc(F)cc4c3c2CCNC4=O)cc1`, the Potency is 29.6 µM (active).

On to `CCC(C)n1ncn(-c2ccc(N3CCN(c4ccc(OC[C@H]5CO[C@](Cn6cncn6)(c6ccc(Cl)cc6Cl)O5)cc4)CC3)cc2)c1=O` (stereo partly drawn), for which the max response is 3.11%.

With `Cc1ccccc1C(C(=O)NC1CCCC1)N(C(=O)Cn1cnc2ccccc21)c1cccc(F)c1` (stereo not drawn), the max response is -12.2%.

As to `COc1ccccc1-c1cccc(-c2c(O)c3cc(C#N)c(Cl)cc3[nH]c2=O)c1`, the max response was 99.8%.

For `CCOC(=O)N[C@@H]1CC[C@@H]2[C@@H](C1)C[C@H]1C(=O)O[C@H](C)[C@H]1[C@@H]2C=Cc1ccc(-c2cccc(F)c2)cn1`, the max response is -4.74%.

As to `CCCn1c(=O)c2[nH]c(C34CC5CC3C[C@@H](C5)C4)nc2n(CCC)c1=O`, the max response was 25.8%.

For the molecule `CCc1cc(Nc2nccc(-c3c(-c4ccc(OC)c(C(=O)Nc5c(F)cccc5F)c4)nc4ccccn34)n2)c(OC)cc1N1CCC(N2CCN(S(C)(=O)=O)CC2)CC1`, the Potency is 3.72 µM (active).

As for `O=C(O)CCc1ccc(NCc2cccc(Oc3ccccc3)c2)cc1`, the max response is 20.3%.

Regarding `CC(c1cc2ccccc2s1)N(O)C(N)=O` (stereo not drawn), the max response is 2.55%.

Take `Cc1ccc(-n2nc(C(C)(C)C)cc2NC(=O)Nc2ccc(OCCN3CCOCC3)c3ccccc23)cc1`: the Potency is 12.6 µM (active).

Regarding `Nc1nccc(-c2ccc3noc(-c4ccc(Cl)cc4)c3c2)n1`, the max response was -14.8%.

`O=C(Nc1cccnc1)N1CCC(Cc2cccc(Oc3ccc(C(F)(F)F)cn3)c2)CC1`: the max response was -7.98%.

Turning to `Oc1cccc(-c2nc(N3CCOCC3)c3oc4ncccc4c3n2)c1`, the max response was -13.9%.

As to `CN(C)c1ccc(Nc2nc(N)n(C(=O)c3c(F)cccc3F)n2)cc1`, the max response is -28%.

For the molecule `Clc1ccc(Nc2nnc(Cc3ccncc3)c3ccccc23)cc1`, the max response was -0.822% and -17.1%.

For the molecule `CCOc1ccc(Cc2cc([C@@H]3O[C@H](CO)[C@@H](O)[C@H](O)[C@@H]3O)ccc2Cl)cc1`, the max response is 10.7%.

`CN(C(=O)c1ccc(F)cc1C(F)(F)F)C1CCN(c2nnc(-c3ccnn3C)c3ccccc23)CC1`: the max response was 1.04%.

Consider `CCCS(=O)(=O)Nc1ccc(F)c(C(=O)c2c[nH]c3ncc(-c4ccc(Cl)cc4)cc23)c1F`, for which the max response was 14.6%.

Consider `Cc1cc(-c2ccc(CC(=O)Nc3ccc(-c4cccnc4)cc3)cc2)ccn1`, for which the max response was 17.3%.

`Cc1csc(NC(=O)c2sc3nc4c(c(C(F)(F)F)c3c2N)CCC4)n1`: the max response is 13.6%.

For `CC(C)OC(=O)C1=CN(C(=O)c2ccc(F)c(F)c2)CC(C)(C)c2c1[nH]c1ccccc21`, the max response was 18.7%.

With `Nc1cccc(S(=O)(=O)N2CCCN(S(=O)(=O)c3ccc4c(c3)OCCO4)CC2)c1`, the max response is 3.74%.

As for `Cn1cc(-c2ccc3nnc(C(F)(F)c4ccc5ncccc5c4)n3n2)cn1`, the max response was -4.32%.

Consider `CCc1cncnc1N1CCN(Cc2nc3ccc(C(F)(F)F)cc3[nH]2)CC1`, for which the max response is 8.68%.
